Experimental data taken from PubChem BioAssay (Tox21).
Records with an inconclusive call do not appear. Values without a mark were called inactive. Active and inactive are the calls of the source. Unless noted, the call rests on the fitted dose curve.

Test system: not listed separately
Test: cAMP Responsive Elements (CRE) small molecule antagonists, cell-based qHTS assay (AID 1963591; active means well fitted inhibition curve with a large enough effect in the signal ratio in the repeat runs, not every such curve was filed as active; the % refers to the signal ratio; further: potency means the concentration at half of the fitted maximal effect)
Settings: CRE-bla HEK293T, beta-lactamase FRET ratio; series mostly up to 92.4 µM; activity change, negative = inhibition: at the top concentration
How it was run: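 Reporter line CRE-bla HEK 293T in dialyzed-FBS DMEM; cells preincubated 18 h, treated 3 h with compound plus NKH477 (0.25 uM final); LiveBLAzer FRET, 2 h RT.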
On the % scale 0 is the no-effect control and ±100 the full control effect.

Structure (SMILES) | activity change, negative = inhibition | Potency
CCCN1CCC[C@@H]2Cc3[nH]ncc3C[C@H]21 | -3.5% [at 42.4 µM] | –
NP(N)(=O)NC(=O)c1ccc(F)cc1 | 3.77% [at 42.4 µM] | –
CCOC(=O)COc1ccc(Cl)cc1Cl | 17.4% | –
CCOc1cccc(C2(N3CCN(c4ccccc4)CC3)CCC(C)CC2)c1 (configuration not stated) | -25.6% | –
COP(=O)(OC)Oc1ccc([N+](=O)[O-])cc1 | -14.1% | –
COC(=O)N(C(=O)N1COC2(C(=O)OC)Cc3cc(Cl)ccc3C2=N1)c1ccc(OC(F)(F)F)cc1 (configuration not stated) | 4.87% [at 42.4 µM] | –
CC(Cc1ccccc1)NCCn1cnc2c1c(=O)n(C)c(=O)n2C (configuration not stated) | 1.17% | –
Cc1cccc(OP(=O)(Oc2cccc(C)c2)Oc2cccc(C)c2)c1 | 3.99% | –
ClCc1cccc(Cl)c1 | -4.74% [at 42.4 µM] | –
COP(=S)(OC)Oc1c(Cl)cc(C)cc1Cl | 15.7% | –
CCOP(=S)(OCC)SCS(=O)(=O)CC | 13.8% | –
CN(C)CCc1c[nH]c2cccc(O)c12 | 7.16% | –
CNP(=O)(OC)Oc1ccc(C(C)(C)C)cc1Cl (configuration not stated) | 13.8% | –
Cc1cccc2sc3nncn3c12 | 7.14% | –
COc1cc(CC(C)N)c(OC)cc1Br (configuration not stated) | -2.05% | –
O=C(CCl)C(Cl)Cl | – | 21.9 µM (active)
CCC1(c2ccccc2)C(=O)NC(=O)NC1=O | -7.28% | –
C=C(Cl)CSC(=S)N(CC)CC | -27.5% | –
ClC(Cl)C(Cl)Cl | -3.76% | –
CC(=O)CCc1ccc2c(c1)OCO2 | 7.8% | –
CNC(=O)Oc1ccc(N(C)C)c(C)c1 | -6.61% | –
CC(C)(C)c1ccc(OP(=O)(Oc2ccccc2)Oc2ccccc2)cc1 | -3.99% | –
C#CC1(O)CCCCC1 | 3.51% | –

Biological target: Beta-2 adrenergic receptor (Homo sapiens) (UniProt P07550)
Test: Adrenergic beta2 receptor (ADRB2) small molecule antagonists, cell-based qHTS assay (AID 1963592); further: nearly all actives have a fitted effect of over 50% in size; further: potency means the concentration at half of the fitted maximal effect
Settings: CHO-ADRB2 cells, isoproterenol-stimulated cAMP HTRF ratio, 0.5 h; series mostly up to 92.4 µM; activity change, negative = inhibition: at the top concentration
How it was run: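 Assay format: CHO-ADRB2 cells, 18-20hr seeding at 37C/5% CO2, then compound plus 1nM isoproterenol agonist mix for 0.5hr RT. Homogeneous time-resolved fluorescence cAMP detection after 1hr, expressed as 665/615 nm ratio.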

Beta-2 adrenergic receptor (Homo sapiens), sequence (P07550 whole entry, looked up): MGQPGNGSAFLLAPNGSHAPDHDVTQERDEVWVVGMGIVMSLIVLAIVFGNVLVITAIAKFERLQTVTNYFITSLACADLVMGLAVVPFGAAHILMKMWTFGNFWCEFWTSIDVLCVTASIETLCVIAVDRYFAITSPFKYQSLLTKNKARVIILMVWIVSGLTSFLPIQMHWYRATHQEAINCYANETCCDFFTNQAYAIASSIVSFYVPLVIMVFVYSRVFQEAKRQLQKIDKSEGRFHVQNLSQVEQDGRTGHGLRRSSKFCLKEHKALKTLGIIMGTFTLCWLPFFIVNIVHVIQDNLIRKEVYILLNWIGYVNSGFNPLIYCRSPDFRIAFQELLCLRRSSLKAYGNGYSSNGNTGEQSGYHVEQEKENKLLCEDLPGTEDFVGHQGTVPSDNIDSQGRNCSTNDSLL

Structure (SMILES) | activity change, negative = inhibition | Potency
CCCN1CCC[C@@H]2Cc3[nH]ncc3C[C@H]21 | 4.37% [at 42.5 µM] | –
C=CC[C@]1(O)CC[C@H]2[C@@H]3CCC4=CC(=O)CCC4=C3C=C[C@@]21C | 13.6% [at 42.5 µM] | –
NP(N)(=O)NC(=O)c1ccc(F)cc1 | 7.04% [at 42.5 µM] | –
CCOc1cccc(C2(N3CCN(c4ccccc4)CC3)CCC(C)CC2)c1 (configuration not stated) | -21.5% | –
COC(=O)N(C(=O)N1COC2(C(=O)OC)Cc3cc(Cl)ccc3C2=N1)c1ccc(OC(F)(F)F)cc1 (configuration not stated) | -10.2% [at 42.5 µM] | –
COc1cc(Cl)c(OC)cc1Cl | 7.5% | –
CC(Cc1ccccc1)NCCn1cnc2c1c(=O)n(C)c(=O)n2C (configuration not stated) | -4.57% | –
Cc1cccc(OP(=O)(Oc2cccc(C)c2)Oc2cccc(C)c2)c1 | 0.775% | –
OP(O)c1ccccc1 | 0.0962% | –
ClCc1cccc(Cl)c1 | -0.727% [at 42.5 µM] | –
COP(=S)(OC)Oc1c(Cl)cc(C)cc1Cl | 1.57% | –
CCOP(=S)(OCC)SCS(=O)(=O)CC | 1.55% | –
CCN1CCC2(CC1)COc1cc3c(cc12)N(C(=O)c1ccc(-c2ccc(-c4nnc(C)o4)cc2C)cc1)CC3 | 1.92% | –
COP(N)(=S)Oc1ccccc1C(=O)OC(C)C (configuration not stated) | -0.0419% | –
CNP(=O)(OC)Oc1ccc(C(C)(C)C)cc1Cl (configuration not stated) | -19.8% | –
Cc1cccc2sc3nncn3c12 | -1.31% | –
CC1(C)CN=C(NN=C(/C=C/c2ccc(C(F)(F)F)cc2)/C=C/c2ccc(C(F)(F)F)cc2)NC1 | -0.641% | –

Structure (SMILES) | activity change, negative = inhibition | Potency
O=C(CCl)C(Cl)Cl | 18.8% | –
CCC1(c2ccccc2)C(=O)NC(=O)NC1=O | 0.588% | –
O=c1[nH]c(Cl)c(Cl)cc1Cl | -1.61% | –
CC(=O)[O][Sn]([c]1ccccc1)([c]1ccccc1)[c]1ccccc1 | – | 61.1 µM (active)
C=C(Cl)CSC(=S)N(CC)CC | 1.53% | –
ClC(Cl)C(Cl)Cl | 2.34% | –
CC(=O)CCc1ccc2c(c1)OCO2 | -1.06% | –
CN(C)C(=O)Nc1cccc(OC(=O)NC(C)(C)C)c1 | 3.97% | –
CNC(=O)Oc1ccc(N(C)C)c(C)c1 | 1.54% | –
COP(=O)(OC)O/C(=C\Cl)c1cc(Cl)c(Cl)cc1Cl | -6.91% | –
CC(C)(C)c1ccc(OP(=O)(Oc2ccccc2)Oc2ccccc2)cc1 | 5.92% | –
CC[C@H]1C[C@H]2[C@@H]3CCC4=CC(=O)CC[C@@H]4[C@H]3CC[C@]2(C)[C@H]1O | -14.2% [at 42.5 µM] | –
COC(=O)C(C)N(C(=O)c1ccco1)c1c(C)cccc1C (configuration not stated) | -0.313% | –
C#CC1(O)CCCCC1 | 2.1% | –
CSc1ccc(C(=O)C(C)(C)N2CCOCC2)cc1 | -4.63% | –
CCCCc1c(C)nc(NCC)nc1OS(=O)(=O)N(C)C | 1.95% | –

Biological target: Beta-2 adrenergic receptor (Homo sapiens) (UniProt P07550)
Test: Adrenergic beta2 receptor (ADRB2) small molecule agonists, cell-based qHTS assay (AID 1963593);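 further: CHO cells stably overexpressing human ADRB2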
Settings: CHO-ADRB2 cells, cAMP HTRF, 30 min; series mostly up to 92.4 µM; activation: at the top concentration
How it was run: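 CHO cells stably over-expressing ADRB2 were plated overnight at 37C, then dosed with compounds plus a stimulation mix containing 100uM IBMX and 25uM Ro-20-1724 for 0.5hr at room temperature. cAMP was measured by HTRF competition, 1hr.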

Structure (SMILES) | activation
CCCN1CCC[C@@H]2Cc3[nH]ncc3C[C@H]21 | 1.6% [at 42.5 µM]
CCOC(=O)COc1ccc(Cl)cc1Cl | -46%
COC(=O)N(C(=O)N1COC2(C(=O)OC)Cc3cc(Cl)ccc3C2=N1)c1ccc(OC(F)(F)F)cc1 (configuration not stated) | 4.28% [at 42.5 µM]
COc1cc(Cl)c(OC)cc1Cl | -16.4%
CC(Cc1ccccc1)NCCn1cnc2c1c(=O)n(C)c(=O)n2C (configuration not stated) | 0.442%
ClCc1cccc(Cl)c1 | 4.65% [at 42.5 µM]
COP(=S)(OC)Oc1c(Cl)cc(C)cc1Cl | -0.0997%
CCOP(=S)(OCC)SCS(=O)(=O)CC | -65.8%
COP(N)(=S)Oc1ccccc1C(=O)OC(C)C (configuration not stated) | 6.61%
CNP(=O)(OC)Oc1ccc(C(C)(C)C)cc1Cl (configuration not stated) | -2.58%
Cc1cccc2sc3nncn3c12 | -5.85%
ClC(Cl)C(Cl)Cl | 9.64%
CC(=O)CCc1ccc2c(c1)OCO2 | 9.4%
COP(=O)(OC)O/C(=C\Cl)c1cc(Cl)c(Cl)cc1Cl | -4.91%
CC[C@H]1C[C@H]2[C@@H]3CCC4=CC(=O)CC[C@@H]4[C@H]3CC[C@]2(C)[C@H]1O | -24% [at 42.5 µM]
C#CC1(O)CCCCC1 | 11.4%
